This is a sample that favours compounds with a hit; in the whole collection about 4.1% have one here.
DAX1 inh-1 = NR0B1 (DAX1) inhibition | HEK293 Gal4-DAX1 luciferase reporter, luminescence | hit rate 0.99% among 340,000 | P51843 | inhibition, % at 6.75 µM;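 active = inhibition above the mean over all tested compounds plus 3 SD, cut at about 4.2% in these data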;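 also: inhibition shows as a rise in luminescence from relieved DAX1 repression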
Target sequence (P51843 207-470 limits assumed): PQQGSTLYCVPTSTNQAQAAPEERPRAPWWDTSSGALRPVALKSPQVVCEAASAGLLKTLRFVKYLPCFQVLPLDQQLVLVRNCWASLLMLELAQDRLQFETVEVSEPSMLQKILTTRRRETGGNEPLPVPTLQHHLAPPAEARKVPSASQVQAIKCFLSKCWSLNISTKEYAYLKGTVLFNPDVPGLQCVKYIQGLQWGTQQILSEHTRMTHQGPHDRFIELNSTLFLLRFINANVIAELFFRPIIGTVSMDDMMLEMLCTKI
DAX1 inh-2 = DAX1 (NR0B1) inhibition, primary screen; HEK293T StAR-luciferase reporter, SF-1/DAX-1 repression relief; inhibition, % at 6.8 µM; hit rate 1.1% among 370,000; AID 652010;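 active = inhibition above the mean over all tested compounds plus 3 SD, cut at about 3.6% in these data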;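 also: higher inhibition means more luminescence from relief of DAX-1 repression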
hgDAF12 agonist = hgDAF-12 agonism, primary luciferase screen; HEK293 GAL4-hgDAF12 UAS-luciferase reporter, agonist luminescence; normalized to butyrate control; activation, % at 6.8 µM; hit rate 1.8% among 370,000;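 active = activation above a cutoff set at the mean of all screened compounds plus 3 SD, cut at about 10% in these data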
ssDAF-12 act = S. stercoralis DAF-12 activation, primary screen. HEK293 ssDAF-12/GRIP1 lit1-tk-luc reporter, luminescence; % of 3 µM dafachronic acid response. activation, % at 6.8 µM. hit rate 1% among 370,000. AID 652126;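 active = activation above the mean over all tested compounds plus 3 SD, cut at about 0.9% in these data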
hcDAF-12 act = activators of H. contortus DAF-12 nuclear receptor. AID 652067. hit rate 1.4% among 370,000. activation, % at 6.8 µM. HEK293 hcDAF-12 lit1-tk-luc reporter, luminescence; 0% DMSO, 100% Δ7-dafachronic acid;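 active = activation above the mean of all tested compounds plus 3 SD, cut at about 5.5% in these data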
DAX1 inh confirm = NR0B1 (human) inhibition, confirmation; HEK293T StAR-promoter luciferase reporter, SF-1/DAX-1 repression; hit rate 87% among 2,400; shares compounds with DAX1 inh-2; inhibition, % at 6.8 µM;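 active = inhibition above the average of every tested compound plus 3 SD, cut at about 3.8% in these data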;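 also: active compounds raise luminescence by relieving repression of the StAR reporter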
Target sequence (P51843 whole entry, looked up): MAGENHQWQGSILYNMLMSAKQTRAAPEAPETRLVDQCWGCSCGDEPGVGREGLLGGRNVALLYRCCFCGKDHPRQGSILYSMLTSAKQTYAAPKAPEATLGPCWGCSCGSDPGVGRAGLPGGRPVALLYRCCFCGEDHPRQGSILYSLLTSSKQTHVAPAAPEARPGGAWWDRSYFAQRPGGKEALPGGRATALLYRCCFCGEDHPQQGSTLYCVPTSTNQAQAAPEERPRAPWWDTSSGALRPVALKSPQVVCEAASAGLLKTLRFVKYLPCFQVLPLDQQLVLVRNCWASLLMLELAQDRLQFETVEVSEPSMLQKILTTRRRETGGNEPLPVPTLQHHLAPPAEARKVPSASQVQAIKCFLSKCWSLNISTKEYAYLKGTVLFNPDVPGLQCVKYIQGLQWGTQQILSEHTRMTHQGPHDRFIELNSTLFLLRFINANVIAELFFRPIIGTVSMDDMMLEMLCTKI
SF1 AF2mut Luc = nonselective inhibitor or artifact in SF-1 mutant DAX1 counter-screen | AID 652136 | hit rate 78% among 2,400 | shares compounds with DAX1 inh-2 | HEK293 StAR-luciferase, SF-1 AF2 mutant, luminescence | inhibition, % at 6.8 µM;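 active = inhibition above the mean of all tested compounds plus 3 SD, cut at about 3% in these data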
LXRb hcDAF ctr = counter-screen for hcDAF-12 agonists: agonists of human LXR-beta | shares compounds with hcDAF-12 act | HEK293 Gal4-LXR tk-luc reporter, luminescence, 24 h; normalized: DMSO 0%, positive control 100% | activation, % at 6.8 µM | 3,400 tested, under 10 active;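 active = mean percent activation of the reporter above a cutoff set as the average over tested compounds plus their standard deviation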
hcDAF12 conf = confirmation of H. contortus DAF-12 agonists | shares compounds with hcDAF-12 act | HEK293 hcDAF-12 lit1-tk-luc reporter, luminescence; % of Δ7-dafachronic acid response | activation, % at 6.8 µM | hit rate 61% among 3,400;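 active = mean activation across triplicate tests above the threshold derived from the earlier primary screen, cut at about 5.5% in these data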
hgDAF12 conf = hgDAF-12 agonism, confirmation assay; shares compounds with hgDAF12 agonist; HEK293 GAL4-hgDAF12 luciferase reporter, agonist mode; percent of butyrate response; activation, % at 6.8 µM; hit rate 80% among 3,300;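 active = mean activation over triplicate wells above the hit cutoff derived from the earlier primary screen, cut at about 11% in these data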
LXR ag 2 = LXR-beta agonism as DAF-12 counter-screen; shares compounds with hgDAF12 agonist; HEK293 Gal4-LXR luciferase reporter, 24 h; activation, % at 6.8 µM; 3,300 tested, under 10 active; AID 743051;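 active = mean activation of the triplicate above a set limit carried over from the primary screen, none filed active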
Each line names hits and unclear results; the compound was inactive in the other large screens (follow-up assays come after a bar, where shown).

COC(=O)c1ccc2c(=O)n(CCCCCC(=O)NC(C)C)c(=O)[nH]c2c1	none
NC(=O)c1ccccc1N/C=C/C(=O)c1ccccc1	DAX1 inh-2 5.8, hgDAF12 agonist 13 | DAX1 inh confirm 12 | SF1 AF2mut Luc 5.4 | hgDAF12 conf 16 | LXR ag 2 inactive
C/C(=N\NC(=O)Cc1ccc(O)cc1)c1cccnc1	none
Cc1c(C(=O)OC2CCC(C)CC2)[nH]c2c1C(=O)CCC2 (centres undefined)	DAX1 inh-1 5.8, DAX1 inh-2 7.3, hgDAF12 agonist 15 | DAX1 inh confirm 15 | SF1 AF2mut Luc 5.9 | hgDAF12 conf 21 | LXR ag 2 inactive
CCc1ccc(CNCCNC(=O)c2ccco2)cc1	DAX1 inh-2 5.8, hgDAF12 agonist 14.9 | DAX1 inh confirm 4.9 | SF1 AF2mut Luc 2.9 | hgDAF12 conf inactive | LXR ag 2 inactive
COc1ccc(-n2nc3cc(C)c(NC(C)=O)cc3n2)cc1	DAX1 inh-2 4.5, hgDAF12 agonist 18, ssDAF-12 act 0.9 | DAX1 inh confirm 8.4 | SF1 AF2mut Luc inactive | hgDAF12 conf inactive | LXR ag 2 inactive
Cc1ccc(S(=O)(=O)NCc2csc(C)n2)cc1	none
CN(C)c1ccc(C(=S)NCc2ccco2)cc1	DAX1 inh-2 5.2, hgDAF12 agonist 16, ssDAF-12 act 0.9, hcDAF-12 act 7.5 | DAX1 inh confirm 11 | SF1 AF2mut Luc 5.6 | LXRb hcDAF ctr inactive | hcDAF12 conf 10 | hgDAF12 conf 20 | LXR ag 2 inactive
Cc1ccc(C(=O)N/N=C/C2=Cc3ccccc3OC2C)cc1 (centres undefined)	none
O=C(CCCCCCC(=O)Nc1ccccc1)NO	DAX1 inh-1 13, DAX1 inh-2 33, hgDAF12 agonist 41, ssDAF-12 act 2.0, hcDAF-12 act 12 | DAX1 inh confirm active | SF1 AF2mut Luc inactive | LXRb hcDAF ctr inactive | hcDAF12 conf 7.0 | hgDAF12 conf 41 | LXR ag 2 inactive
COc1ccc(-n2c(C)cc(/C=C3\SC(=S)NC3=O)c2C)cc1	none
COCCCNC(=O)CCc1c(C)c2cc3c(C)coc3cc2oc1=O	none
CCOC(=O)C1(Cc2ccccc2)CCN(Cc2ccccc2OC)CC1	none (no result: DAX1 inh-1)
CCN(CC)c1ccc(N=Nc2nn(C)c(C)c2[N+](=O)[O-])cc1	DAX1 inh-2 4.7, hgDAF12 agonist 16.2, ssDAF-12 act 1.2 | DAX1 inh confirm 13.6 | SF1 AF2mut Luc 5.2 | hgDAF12 conf 14.7 | LXR ag 2 inactive
Cc1ccc(NC(=S)N2CCC(c3ccccc3)C2)c(Cl)c1 (centres undefined)	DAX1 inh-2 5.1, hgDAF12 agonist 19, ssDAF-12 act 1.1 | DAX1 inh confirm 11 | SF1 AF2mut Luc 4.8 | hgDAF12 conf 13 | LXR ag 2 inactive
CN(Cc1ccccc1)S(=O)(=O)c1cccc(C(=O)OCC2CCCCC2)c1	none (no result: DAX1 inh-1)
C/C(=N\NC(=O)c1nn(C)c(C)c1Br)c1ccc(NC(=O)c2ccoc2C)cc1	DAX1 inh-2 5.5, hgDAF12 agonist 19.9, hcDAF-12 act 8.5 | DAX1 inh confirm inactive | SF1 AF2mut Luc inactive | LXRb hcDAF ctr inactive | hcDAF12 conf inactive | hgDAF12 conf inactive | LXR ag 2 inactive
Cc1cc(C)cc(C(=O)OCC(=O)NCc2cccs2)c1	none
COc1ccc(CNc2nc3ccccc3n2C)c(OC)c1	DAX1 inh-2 6.4, hgDAF12 agonist 13.3 | DAX1 inh confirm 12.5 | SF1 AF2mut Luc 7.4 | hgDAF12 conf 15.2 | LXR ag 2 inactive
Cc1ccc2c(CN(C)Cc3ccccc3)cc(=O)oc2c1	DAX1 inh-2 6.8, hgDAF12 agonist 14 (no result: DAX1 inh-1) | DAX1 inh confirm 6.0 | SF1 AF2mut Luc inactive | hgDAF12 conf 11 | LXR ag 2 inactive
COc1cccc(CNC(=O)[C@H]2CCCN2C(=O)[C@H]2CCCN2C(=O)N2CCOCC2)c1	none (no result: DAX1 inh-1)
O=S(=O)(NCc1ccc2c(c1)OCO2)c1ccc(F)c(F)c1	none
Cc1cc(C)cc(NC2=CC(=O)CC(c3ccco3)C2)c1 (centres undefined)	none
COc1cc(OC)c2c(O)c3c(=O)cc(C)oc3c(-c3c(OC)cc4cc5c(c(O)c4c3O)C(=O)CC(C)(O)O5)c2c1 (centres undefined)	none (no result: DAX1 inh-1)
Cc1ccc(C(=O)Nc2ccc3c(c2)OCO3)cc1Cl	DAX1 inh-1 4.8, DAX1 inh-2 10.9, hgDAF12 agonist 17.8, hcDAF-12 act 6.1 | DAX1 inh confirm 11.1 | SF1 AF2mut Luc 6.6 | hgDAF12 conf 20.3 | LXR ag 2 inactive
COc1ccc(C(=O)NC2=Nc3ccccc3N=C(C)C2c2ccccc2)cc1 (centres undefined)	DAX1 inh-1 17.9, DAX1 inh-2 9.6, hgDAF12 agonist 59.2, ssDAF-12 act 0.9, hcDAF-12 act 8.9 | DAX1 inh confirm 22.8 | SF1 AF2mut Luc 18.7 | LXRb hcDAF ctr inactive | hcDAF12 conf inactive | hgDAF12 conf 38.7 | LXR ag 2 inactive
COc1ccc(C(O)c2nc(-c3cccs3)cs2)cc1 (centres undefined)	none (no result: DAX1 inh-1)
CC(=O)c1ccc(N=Nc2ccc(C)cc2)cc1	DAX1 inh-2 6.6, hgDAF12 agonist 15, hcDAF-12 act 6.4 | DAX1 inh confirm 9.5 | SF1 AF2mut Luc inactive | hgDAF12 conf inactive | LXR ag 2 inactive
CN1C[C@@H]2[C@@H]3C(=O)N(C)C(=O)[C@@H]3[C@](C)(C1=O)N2C(=O)c1ccc(C(F)(F)F)cc1	none
CCOC(=O)C(CNc1ccc(O)cc1)NC(=O)c1ccccc1 (centres undefined)	none (no result: DAX1 inh-1)
c1ccc(CSc2ncnc3c2cnn3-c2ccccc2)cc1	none
Cc1nn(Cc2c(F)c(F)c(F)c(F)c2F)c(C)c1NC(=O)c1ccc(COc2ccccc2Cl)cc1	none
CCC(/C=C1\Sc2ccc(OC)cc2N1CCO)=C\c1sc2ccc(OC)cc2[n+]1CCO	none
COc1cccc(-c2nc3ccccc3s2)c1O	DAX1 inh-2 7.0, hgDAF12 agonist 24.9, ssDAF-12 act 3.5, hcDAF-12 act 16.4 | DAX1 inh confirm 17.9 | SF1 AF2mut Luc 8.4 | LXRb hcDAF ctr inactive | hcDAF12 conf 14.8 | hgDAF12 conf 21.2 | LXR ag 2 inactive

Assay outcomes as filed in PubChem.
